Compound activity (PubChem)
IL1B secr inh: inflammasome signaling inhibition, IL-1 beta readout. THP-1 LPS/ATP IL-1B secretion, AlphaLISA, 16 h; active compounds read low. activity change, % at 57.5 µM. 360,000 compounds, 4.7% hits; in the data active = activity change below about -50%; inconclusive = mostly about -30% to -49%
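THP-1 cells pretreated 1 hr with compounds (up to 57.5 uM final), then stimulated with LPS (250 ng/mL final) plus ATP (1.25 mM final); secreted IL-1B measured by AlphaLISA after 16 hr, decreased signal indicating inhibition.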
TDP1 cell CPT: DT40-hTDP1 cell growth loss with CPT; Potency, µM (titrated, usually from 46.2 µM), most hits filed as inhibitors; chicken DT40 Tdp1-/-;hTDP1 cells + 20 nM CPT, ATP luminescence, 48 h; 420,000 compounds, 12% hits; also: nearly all actives have a fitted effect of over 55% in size
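Chicken DT40 Tdp1-/- cells complemented with human TDP1, 400 cells/well, exposed to compounds plus 20 nM camptothecin for at least 48 h at 37 C; viability read as ATP content by CellTiter-Glo luminescence.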
HepG2 viability: counter-screen for TGF-b inhibitors: cytotoxicity in HepG2 cells; HepG2 CAGA-GFP viability, ATP luminescence, 18 h; Potency, µM (top dose mostly 46.1 µM), actives largely listed as cytotoxic; 410,000 compounds, 0.76% hits; AID 588856
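HepG2 CAGA-GFP cells (1000/well, DMEM with 1% FBS) received compound, then TGF-beta at 500 pg/mL final, and were incubated 18 hours at 37 degrees C. Viability was read by CellTiter-Glo luminescence. Media-only wells were set as complete cell-killing and DMSO as no toxicity.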
TGFb SMAD3 inh: inhibitors of TGF-b signaling; HepG2 CAGA-GFP TGF-b/SMAD3 reporter, GFP fluorescence, 18 h; TGF-beta stimulated, 500 pg/mL final; 410,000 compounds, 1.2% hits; AID 588855; Potency, µM (top dose mostly 46.1 µM), usual class: inhibitors; also: nearly all actives have a fitted effect of over 65% in size
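GFP signal (ex488/em500-530) from TGF-beta-stimulated HEPG2 CAGA-GFP cells, 500 pg/mL final, 18 h at 37 degrees C in DMEM plus 1% FBS, normalized to unstimulated and DMSO-stimulated controls.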
DT40 TDP1 no CPT: qHTS for Inhibitors of human tyrosyl-DNA phosphodiesterase 1 (TDP1): qHTS in cells in absence of CPT; DT40 Tdp1-/- hTDP1 cells, no CPT, ATP luminescence, 48 h; Potency, µM (titrated, usually from 46.2 µM), most hits filed as inhibitors; 420,000 compounds, 15% hits; AID 686978, 2013; also: nearly all actives have a fitted effect of over 55% in size
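Readout: luminescence from CellTiter-Glo after 30 min in the dark at RT. Cells: DT40 Tdp1-/- with stable hTDP1, 400/well. Exposure: compounds alone, ≥48 hr, 37 °C.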
S-ASM inh: human S-ASM enzyme inhibition; P17405; placental ASM, HMU-PC fluorogenic substrate, 60 min; Potency, µM (titrated, usually from 57.5 µM), hits mostly inhibitors; 340,000 compounds, 0.006% hits; AID 504937
Target sequence (P17405 47-631 limits assumed): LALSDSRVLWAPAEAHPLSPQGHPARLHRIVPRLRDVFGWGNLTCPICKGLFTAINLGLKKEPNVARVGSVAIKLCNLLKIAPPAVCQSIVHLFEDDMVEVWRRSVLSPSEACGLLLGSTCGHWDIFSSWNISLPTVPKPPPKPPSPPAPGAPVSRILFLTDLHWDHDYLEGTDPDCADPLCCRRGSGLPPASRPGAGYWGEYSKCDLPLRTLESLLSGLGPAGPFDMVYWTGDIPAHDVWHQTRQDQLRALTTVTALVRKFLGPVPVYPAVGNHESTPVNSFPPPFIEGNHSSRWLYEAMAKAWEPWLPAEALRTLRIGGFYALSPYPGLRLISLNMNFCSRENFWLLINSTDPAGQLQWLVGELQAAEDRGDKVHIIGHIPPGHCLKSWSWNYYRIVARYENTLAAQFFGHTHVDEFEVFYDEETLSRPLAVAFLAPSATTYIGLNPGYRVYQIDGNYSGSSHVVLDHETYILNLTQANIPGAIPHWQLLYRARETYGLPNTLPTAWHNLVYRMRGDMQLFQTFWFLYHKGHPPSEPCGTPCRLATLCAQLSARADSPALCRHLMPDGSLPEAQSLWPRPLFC
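Steps: dispense placental human ASM, pin compound, wait 10 min at room temperature, add HMU-PC0 substrate at 9 uM final, incubate 60 min at 37 °C, add stop solution raising pH to 10, read fluorescence.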
Numbers stand for hits; 0 = inactive; ? = inconclusive; - = no result given; [ ] = remark or other dose. Sampled rows, rich in hits. Any-hit rate of the full collection: about 19%. Unless noted, calls follow the shape of the dose curve; as a rule, active = well fitted curve in the direction sought with a large enough effect; inconclusive = small, poorly fitted or top-dose-only effect, or another doubt; inactive = no such curve, though single readings can be large; an effect the other way counts as inactive or inconclusive.

SMILES	IL1B secr inh	TDP1 cell CPT	HepG2 viability	TGFb SMAD3 inh	DT40 TDP1 no CPT	S-ASM inh
O=[N+]([O-])c1ccc(O)c(C(C#Cc2ccccc2)N2CCOCC2)c1 (configuration not stated)	0	0	0	12.6µM	0	0
Cc1cnc(NC(=O)c2c(-c3ccccc3)noc2C)s1	0	0	0	0	0	0
CCOc1ccc(OCCC(=O)NNC(=O)c2ccccc2Cl)cc1	0	0	0	0	0	0
Cc1cc(C)cc(C(=O)N2CCCCC2)c1	0	0	0	0	0	0
Cc1[nH]c2ccccc2c1C(=O)C(=O)N1CCN(C)CC1	0	0	0	0	0	0
CC(=O)c1c(C)oc2ccc(NS(=O)(=O)c3ccc(F)cc3C)cc12	0	23µM	0	?	18µM	0
CC1CCc2c(sc3ncnc(SC(C)C(=O)NCC4CCCO4)c23)C1 (configuration not stated)	0	26µM	0	0	21µM	0
CCCc1[nH]nc2c1C(c1ccc(O)cc1OCC)C(C#N)=C(N)O2 (configuration not stated)	-76	?	0	0	?	0
CCOC(=O)c1c(-c2ccc(C)cc2)csc1NC(=O)c1nc(SC(C)C)ncc1Cl	-	0	0	0	0	-
Cc1c(-c2ccc(Cl)cc2)c(=O)oc2c(CN3CCN(C)CC3)c(O)ccc12	-	?	0	0	23.1µM	-
CC1CN(c2nn3c(=O)c4ccccc4nc3c3ccccc23)CC(C)O1 (configuration not stated)	-63	8.2µM	0	?	5.8µM	0
CC(=O)Nc1ccc(CN2CCN(CCC(C)C)C(CCO)C2)cc1 (configuration not stated)	0	0	0	0	0	0
Oc1cc(-c2nc3ccccc3s2)cc2c1OCCN(Cc1cccn1-c1nccs1)C2	-	0[9.04 µM]	-	-	?	-
c1cc2c(cc1-c1[nH]ncc1CN1C[C@H]3CC[C@H]1C3)OCO2	0	0	0	0	0	0
O=C(NCCCN1CCC(Cc2ccccc2)CC1)C1CC(=O)N(C2CCCCCC2)C1 (configuration not stated)	0	?	0	?	26µM	0
O=C(NCc1ccccc1)C(c1ccc(F)cc1)N(C(=O)c1csnn1)C1CCCC1 (configuration not stated)	0	?	0	0	?	0
CCN1c2ccccc2NC2N=C(OC)C(c3ccccc3)C21 (configuration not stated)	0	12µM	11µM	13µM	13µM	0
COc1ccc(N(C(=O)c2cnccn2)C(C(=O)NC2CCCCC2)c2cc(OC)c(OC)c(OC)c2)cc1 (configuration not stated)	0	0	0	0	?	0
Clc1ccc(N2CCN(c3ncnc4c3oc3ccccc34)CC2)cc1	0	20.6µM	0	0	14.1µM	0
COc1ccc(C(=O)CN2C(=O)N(c3cc(C)ccc3C)S(=O)(=O)c3ccccc32)cc1	-	0	0	0	0	-
O=S(=O)(NC1CC2CCC1C2)c1ccc(Br)s1 (configuration not stated)	0	?	0	?	23µM	0
CN1CCN(C(=O)c2cc3ccccc3oc2=O)CC1	0	0	0	0	0	0
COc1ccc(S(=O)(=O)N(C)C[C@@H]2Oc3cc(Br)ccc3S(=O)(=O)N([C@H](C)CO)C[C@@H]2C)cc1	0	?	0	0	16.4µM	-
COc1ccc(C(N)CCc2ccc(C)o2)cc1 (configuration not stated)	?	?	0	0	18.4µM	0
C=CCn1c(SCc2c(C(=O)OC)sc(N)c2C(=O)OC)nnc1-c1ccc(Br)cc1	0	?	0	?	18µM	0
SMILES	IL1B secr inh	TDP1 cell CPT	HepG2 viability	TGFb SMAD3 inh	DT40 TDP1 no CPT	S-ASM inh
COc1ccc(CCNC(=O)c2cc(=O)c3cc(C)c(C)cc3o2)cc1OC	-	0	0	?	7.31µM	-
O=C(/C=C/c1ccc(O)cc1)c1ccccc1O	-	26µM	-	-	15µM	-
COc1ccccc1CN1CCCC(n2cc(C(=O)N3CCCC3)nn2)C1 (configuration not stated)	-	0[9.04 µM]	-	-	?	-
Cc1nc(N2CCN(S(=O)(=O)c3ccc(Br)cc3)CC2)c2c(C)c(C)sc2n1	0	21µM	0	0	?	0
Cc1cccc(C)c1NC(=O)C(c1ccc(C#N)cc1)n1c(=O)c(-c2ccccc2)nc2ccccc21 (configuration not stated)	-50	0	-	-	?	-
Cc1nnc2c(NC3CCCCC3)nc3ccccc3n12	0	0	0	0	?	0
O=C(Cn1c(C(=O)N2CCN(C3CCCC3)CC2)cc2sccc21)c1ccccc1	0	18µM	0	0	?	0
Cc1ccc(Cl)cc1NC(=O)c1sc2nc(-c3ccccc3)cn2c1C	-	20.6µM	0	0	14.6µM	-
CS(=O)(=O)Cc1ccc(C(=O)NCC2(N3CCCCC3)CCCCC2)cc1	0	0	0	0	0	0
CC(C)N1C(=O)S/C(=C/c2ccccc2OCc2ccc(C(=O)O)cc2)C1=O	0	0	0	0	0	0
O=C(OCC(O)COc1ccccc1)c1ccc([N+](=O)[O-])cc1 (configuration not stated)	0	0	0	0	0	0
COc1ccc(S(=O)(=O)N(CCc2ccccc2)CC(=O)Nc2cc(Cl)ccc2C)cc1	-	?	0	0	?	-
c1ccc2c(N3CCCCCC3)nc(-c3ccncc3)nc2c1	?	?	0	0	23.1µM	0
N/C(=N/OC(=O)c1ccc(Cl)cc1)c1ncc([N+](=O)[O-])s1	0	16.4µM	0	?	20.6µM	0
CC(=O)Nc1ccc(C(C#N)c2ccccc2)cc1 (configuration not stated)	0	0	0	0	0	0
CCCCCCCCCCCCCCCC[n+]1ccc(/C=C/c2c[nH]c3ccccc23)cc1	-	0.89µM	0	0	0.71µM	-
CN(c1ccc(F)cc1)S(=O)(=O)c1ccc(Cl)c(C(=O)OCC(=O)NCc2ccco2)c1	0	0	0	0	?	0
O=C(C1=C(c2ccccc2)C(=O)c2ccccc2C1=O)c1ccccc1	-104	2.1µM	10µM	5.6µM	2.9µM	0
Cc1ccccc1C(=O)Nc1cccc(NC(=S)NC(=O)c2cccs2)c1	0	0	0	0	?	0
Cc1ccc(-c2nc3c(c(SCc4ccc(Br)cc4)n2)Cc2c(CO)cnc(C)c2O3)cc1	-	0	0	0	0	-
COc1nc(NCc2cccnc2)nc(NC2CCCCC2)n1	0	0	0	0	0	0
CCN(CC)S(=O)(=O)c1ccc(N2CCOCC2)c(NC(=O)COc2ccccc2C#N)c1	0	?	0	0	0	0
COc1cc(/C=N/Nc2snc(SC)c2C#N)cc(OC)c1OC	0	?	0	?	1.84µM	0
C[C@H](NC(=O)c1nc[nH]c1C(=O)N[C@@H](C)C(=O)OC(C)(C)C)C(=O)OCc1ccccc1	0	0	0	0	0	0
